Screens as filed in PubChem.
CF NFkB block = inhibitors of cystic fibrosis induced NF-kB; KKLEB NF-kB-GFP reporter, PAF-induced, GFP fluorescence overnight; inhibition, % at 5 µM; 0.86% of 360,000 active; AID 588850;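 active means at least 50% inhibition at 5 µM, scaled per plate between neutral and stimulator controls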;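 further: PAF is a Pseudomonas aeruginosa culture filtrate used as stimulus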
EWS-Fli block = blocks EWS/Fli oncoprotein-driven transcription; A673 NR0B1-luciferase reporter, viability-normalised; 0.67% of 350,000 active; inhibition, % at 12.6 µM;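 active means mean inhibition of at least 50% after viability correction, with every replicate also passing that limit; inconclusive means mean reaches 50% but only one of two replicates passes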;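 further: firefly luciferase signal divided by Alamar Blue viability fluorescence both relative to DMSO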
PAX8 inh HTS = inhibitors of PAX8 transcriptional activity in RMG-I cells; RMG-I TPO-luciferase reporter, SteadyGlo, 24 h; inhibition, % at 12.6 µM; 1.2% of 360,000 active; AID 652154;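 active means mean replicate inhibition at least 60% with every replicate also reaching 60%; inconclusive means only one of the two criteria is met; inactive means mean below 60% and not all replicates reaching 60%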;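 further: luciferase light reporting Pax8 driven TPO promoter activity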
Shn3 inh set2 = reduces Shn3 3'UTR luciferase signal in osteoblasts. Clone20 osteoblast Shn3 3'UTR firefly luciferase, 24 h. inhibition, % at 12.5 µM. 0.52% of 360,000 active. AID 588674;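 active means mean inhibition of at least 75% with every replicate also reaching 75%; inconclusive means mean inhibition at least 75% but some replicate below; inactive means mean inhibition below 75%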
KKLEB tox = reduces viability of KKLEB cystic fibrosis airway cells; KKLEB CF airway cells viability, ATPlite luminescence, overnight; stronger effect = lower value; cells stimulated with P. aeruginosa culture filtrate; 0.36% of 360,000 active; activity change (cytotoxicity), % at 5 µM;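 active means corrected activity change at or below -50% at 5 µM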
LGR2 inh = Drosophila LGR2 receptor signaling inhibition; inhibition, % at 9.99 µM; HEK293 LGR2, CRE-luciferase, bursicon-stimulated, 4 h; 0.35% of 380,000 active; AID 720647;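 active means drop in luminescence signal, shown as inhibition above about 50% in the replicate tests, limit read from the data, passing the limit was not always enough; inconclusive means probably only some replicates passing the limit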;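 further: agonist challenge used bursicon conditioned medium at about half maximal strength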
Of the large screens only hits and unclear results are named; the others gave an inactive call. This is a sample that favours compounds with a hit; in the whole collection about 2% have one here.

O=C(O)C[C@@H]1CC[C@H](NC(=O)Nc2cc(F)ccc2F)[C@@H](CO)O1	none (no result: CF NFkB block, Shn3 inh set2, KKLEB tox)
C[C@H]1CN([C@@H](C)CO)C(=O)c2cc(NC(=O)C3CCCCC3)ccc2O[C@H]1CN(C)C(=O)Nc1ccc(C(F)(F)F)cc1	none (no result: CF NFkB block, Shn3 inh set2, KKLEB tox)
C[C@@H](NC(=O)C[C@@H]1CC[C@@H](NS(=O)(=O)c2cccc(F)c2)[C@H](CO)O1)c1ccccc1	none (no result: CF NFkB block, EWS-Fli block, PAX8 inh HTS, Shn3 inh set2, KKLEB tox)
COc1ccc(/C=C2\SC(=S)N(CCCC(=O)N3CCN(C)CC3)C2=O)cc1	none
O=C(C[C@H]1CC[C@@H](NC(=O)Cc2cccnc2)[C@@H](CO)O1)Nc1ccc(-c2ccccc2)cc1	none (no result: CF NFkB block, Shn3 inh set2, KKLEB tox)
Cc1cccc(N2CCN(C(=O)c3ccc(N4CCCC4=O)cc3)CC2C)c1 (centres undefined)	none (no result: EWS-Fli block, LGR2 inh)
CC(C)C[C@H](NC(=O)c1nc[nH]c1C(=O)N[C@@H](CCCCNC(=O)OC(C)(C)C)C(=O)OC(C)(C)C)C(=O)OCc1ccccc1	PAX8 inh HTS 82
Cc1ccc(/C=C/C(=O)c2c(C)cc(C)[nH]c2=O)cc1	LGR2 inh 70 (no result: PAX8 inh HTS)
Cc1ccc(S(=O)(=O)/N=C2\C=C(NS(=O)(=O)c3ccccc3)C(=O)c3ccccc32)cc1	CF NFkB block 73
C[C@H]1CCCCO[C@H](CN(C)C(=O)Nc2cccc3ccccc23)[C@@H](C)CN([C@@H](C)CO)C(=O)c2cc(NC(=O)NC3CCCCC3)ccc2O1	PAX8 inh HTS 67 (no result: CF NFkB block, Shn3 inh set2, KKLEB tox)
O=C(NCCOc1ccccc1F)c1cc([N+](=O)[O-])ccc1N1CCOCC1	none
COc1cccc(/C=C/C(=O)NCCc2ccc3c(c2)OCCO3)c1	EWS-Fli block 57 (no result: LGR2 inh)
CCC(=O)N(C)C[C@H]1Oc2ncc(C#CC3(O)CCCC3)cc2C(=O)N([C@H](C)CO)C[C@@H]1C	none (no result: CF NFkB block, Shn3 inh set2, KKLEB tox)
C[C@@H]1CCCCO[C@@H](CN(C)S(C)(=O)=O)[C@H](C)CN([C@H](C)CO)C(=O)c2cc(N(C)C)ccc2O1	none (no result: CF NFkB block, Shn3 inh set2, KKLEB tox)
CCOC(=O)N/N=C\c1cccc(OC)c1	none
Cc1ccc(S(=O)(=O)NCC(c2ccco2)S(=O)(=O)c2ccccc2)cc1 (centres undefined)	none
CCC(=O)N1[C@H](C(=O)NCCCN(C)C)[C@@H](CO)[C@@H]2Cn3c(ccc(-c4ccccc4F)c3=O)[C@@H]21	none (no result: CF NFkB block, Shn3 inh set2, KKLEB tox)
Cc1noc(C)c1NC(=O)Nc1ccc2c(c1)C(=O)N([C@H](C)CO)C[C@@H](C)[C@H](CN(C)Cc1ccc(C(F)(F)F)cc1)OCCCC[C@@H](C)O2	none (no result: CF NFkB block, Shn3 inh set2, KKLEB tox)
COc1cc(/C=N/NC(=O)C(=O)/C=C2\NC3(CCCC3)Cc3ccccc32)ccc1O	none
COC(=O)c1cc(NC(=O)c2cc3ccccc3o2)cc(C(=O)OC)c1	none
O=C(CCN1C(=O)S/C(=C\c2ccc(Cl)cc2)C1=O)Nc1ccc(C(=O)O)cc1	none
O=C(N/N=C/c1ccc[nH]1)c1ccc(COc2cccc3cccnc23)cc1	PAX8 inh HTS 79, Shn3 inh set2 90, KKLEB tox -54
Cn1c(/C=C/c2ccccc2)nc2ccccc21	EWS-Fli block 59.1, PAX8 inh HTS 78.8, LGR2 inh 79.8
COc1cccc(-c2nc(-c3ccccn3)no2)c1	PAX8 inh HTS 70.1 (no result: CF NFkB block, EWS-Fli block, Shn3 inh set2, KKLEB tox, LGR2 inh)
CO[C@H]1CN(C)C(=O)c2ccc(NS(=O)(=O)c3cccc(Cl)c3)cc2OC[C@@H](C)NC[C@H]1C	none (no result: CF NFkB block, Shn3 inh set2, KKLEB tox)
CO[C@@H]1CN(C)C(=O)c2cc(NC(=O)C3CC3)ccc2OC[C@@H](C)N(C(=O)c2ccccn2)C[C@H]1C	none (no result: CF NFkB block, PAX8 inh HTS, Shn3 inh set2, KKLEB tox)
CNC(=O)C[C@H]1CC[C@@H]2[C@H](COc3ccc(NC(=O)C4CCCCC4)cc3C(=O)N2C)O1	none (no result: CF NFkB block, Shn3 inh set2, KKLEB tox)
C[C@@H]1CN([C@@H](C)CO)C(=O)CCCn2cc(nn2)CO[C@H]1CN(C)Cc1ccc2cccnc2c1	none (no result: CF NFkB block, Shn3 inh set2, KKLEB tox)
CC1=NN(c2nc(-c3ccc(C)cc3)cs2)C(=O)C1N=Nc1ccc(C(N)=O)cc1 (centres undefined)	CF NFkB block 76, EWS-Fli block 55, KKLEB tox -66
CC(NC(=O)CN(c1cccc(C(F)(F)F)c1)S(=O)(=O)c1ccc(Cl)c([N+](=O)[O-])c1)c1ccccc1 (centres undefined)	EWS-Fli block 60, PAX8 inh HTS 61
CCCNC(=O)N1CC2(CCN(C(=O)C3CC3)CC2)c2c([nH]c3cc(OC)ccc23)[C@@H]1CO	none (no result: CF NFkB block, Shn3 inh set2, KKLEB tox)
O=Nc1c(O)c2ccccc2c2ccccc12	CF NFkB block 89.0, KKLEB tox -88.2, LGR2 inh 81.5
O=C(C1CC1)N1CC2(C1)[C@H](c1ccccc1)[C@@H](CO)N2C(=O)c1cccnc1	none (no result: CF NFkB block, PAX8 inh HTS, Shn3 inh set2, KKLEB tox)
CC(C)(C)OC(=O)NCCCC[C@H](NC(=O)c1nc[nH]c1C(=O)N[C@@H](CCCCNC(=O)OC(C)(C)C)C(=O)OC(C)(C)C)C(=O)OC(C)(C)C	PAX8 inh HTS 76
C[C@@H]1CN([C@@H](C)CO)C(=O)Cc2cc(NC(=O)Nc3ccccc3)ccc2O[C@H]1CN(C)Cc1ccccc1	none (no result: CF NFkB block, Shn3 inh set2, KKLEB tox)
COc1ccc2c(c1)C(C)=CC(C)(C)N2S(=O)(=O)c1ccc(C)cc1	EWS-Fli block inconclusive, PAX8 inh HTS 78.6
COc1ccc2c3c(n(C)c2c1)[C@H](CO)N(C(=O)Nc1ccc(F)cc1)CC31CCN(C(=O)c2ccc3c(c2)OCO3)CC1	PAX8 inh HTS 77 (no result: CF NFkB block, Shn3 inh set2, KKLEB tox)
COc1ccc(C(=O)Nc2ccc3ccccc3n2)c(OC)c1OC	EWS-Fli block 55, KKLEB tox -52, LGR2 inh 89
O=[N+]([O-])c1ccc(Sc2cccc[n+]2[O-])c2nonc12	CF NFkB block 84, EWS-Fli block 56, PAX8 inh HTS 102, Shn3 inh set2 98, KKLEB tox -97
O=C(CCl)N(c1ccccc1)C1CCCCC1	CF NFkB block 92.1, PAX8 inh HTS 103.0, Shn3 inh set2 96.7, KKLEB tox -91.6, LGR2 inh 94.1
COC(=O)c1cc2c(c3c4cc(C)ccc4n(S(=O)(=O)c4ccc(C)cc4)c13)C(=O)N(Cc1ccccc1)C2	none (no result: CF NFkB block, Shn3 inh set2, KKLEB tox)
Cc1ccccc1/C=N/Nc1ccnc2cc(Cl)ccc12	none (no result: LGR2 inh)
COc1ccc(C(=O)N(C)Cc2cnn(Cc3ccccc3)c2)cc1S(=O)(=O)N1CCOCC1	EWS-Fli block 62
Cc1ccc(Sc2ncnc3onc(C)c23)c(C)c1	none
C[C@H]1CN([C@@H](C)CO)C(=O)c2cc(-c3cccc(F)c3)cnc2O[C@@H]1CN(C)S(=O)(=O)c1cccc(F)c1	none (no result: CF NFkB block, PAX8 inh HTS, Shn3 inh set2, KKLEB tox)
CCC1=Nc2cc(C(=O)NCC3CCCO3)ccc2Sc2ccc(Cl)cc21 (centres undefined)	EWS-Fli block 57
Cc1cccc(N2CCN(C(=O)c3cccc(N4CCCC4=O)c3)C(C)C2)c1 (centres undefined)	EWS-Fli block 60
C[C@@H]1CCCCO[C@H](CN(C)C(=O)Nc2ccc(F)cc2)[C@@H](C)CN([C@@H](C)CO)C(=O)c2cc(NC(=O)Nc3ccc(C(F)(F)F)cc3)ccc2O1	PAX8 inh HTS 95 (no result: CF NFkB block, Shn3 inh set2, KKLEB tox)
Cc1ccc(N/C=C/C(=O)c2cccs2)cc1	EWS-Fli block 59, KKLEB tox -54, LGR2 inh 75
O=C1CN(S(=O)(=O)c2ccccc2)C[C@H]2[C@H](c3ccc(Br)cc3)[C@@H](CO)N12	none (no result: CF NFkB block, Shn3 inh set2, KKLEB tox)
COC(=O)C1=C(C)N(Cc2cccc(C(F)(F)F)c2)C(=NCc2ccc3c(c2)OCO3)NC1c1cccc(F)c1 (centres undefined)	PAX8 inh HTS 65.0 (no result: CF NFkB block, Shn3 inh set2, KKLEB tox)
NCCc1c(-c2ccccc2)n(-c2ccccc2)c2ccccc12	LGR2 inh 58
